The source of these data is PubChem BioAssay (NCATS).

Results filed as inconclusive are left out. Entries that show only a call come without a potency. Activity calls are given as the source filed them. The call rests on the fitted dose curve; in most records, active means well fitted inhibition curve with a large enough effect; inconclusive means small, poorly fitted or top-dose-only effect; inactive means flat fitted curve, though single readings scatter.

Chain of Calcium and integrin-binding protein 1 (Homo sapiens) (Q99828 whole entry, looked up): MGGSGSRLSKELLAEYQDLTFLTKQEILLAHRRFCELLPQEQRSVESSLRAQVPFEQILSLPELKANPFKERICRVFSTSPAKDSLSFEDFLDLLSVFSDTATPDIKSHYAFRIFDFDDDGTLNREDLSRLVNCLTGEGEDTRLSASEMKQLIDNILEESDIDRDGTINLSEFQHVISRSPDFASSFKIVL

The test concerns the target Calcium and integrin-binding protein 1 (Homo sapiens) (UniProt Q99828). The test can be described thus: Primary qHTS for Identification of Calcium Integrin Binding Protein 1 (CIB1) Competitor (AID 1508620).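 Further: GST tagged CIB1 binding a fluorescein labelled alphaIIb integrin peptide tracer; top concentration of the series differs between compounds.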 The settings on record: CIB1-GST / FITC-alphaIIb peptide fluorescence polarization; series mostly up to 57.7 µM. The text has this: Assay Provider: Ulhas P. Naik, PhD Sidney Kimmel Medical College Thomas Jefferson University, Philadelphia, PA Primary function of platelets is to maintain hemostasis. At the site of vascular injury, platelets adhere to adhesive proteins such as collagen and von Willebrand factor. Adherent platelets are activated and generate soluble platelet agonists such as thrombin, ADP and thromboxane A2. Following exposure of circulating platelets to these agonists, results in platelet shape change, granule secretion and activation of platelet integrin alphaIIb-beta3. Ligand binding to activated integrin alphaIIb-beta3 triggers outside-in signaling, leading to platelet aggregation, stabilization of platelet plug, and clot retraction. Upon atherosclerotic plaque rupture also causes platelet plug formation, which underlies a number of cardiovascular diseases such as myocardial infraction and stroke. A number of anti-platelet drugs such as aspirin, clopidogrel, prasugrel, vorapaxar, and eptifibatide are currently available to prevent the thrombotic complications. However, these anti-platelet agents have several limitations including inherent variability in individual responses, developing resistance, and serious bleeding side effects. For these reasons they are not suitable for long-term protection. Based on the experiences with current anti-platelet drugs, it appears that the most useful therapeutic approach is to intersect the secondary responses such as integrin outside-in signaling or recruitment of platelets by TxA2 and secreted ADP. Compounds, which can largely preserve the primary hemostatic function of platelets but inhibit secondary response will be most desired therapeutic agents for treatment of cardiovascular disease. CIB1 is a calcium integrin binding protein, which specifically interact with the alphaIIb subunit of integrin alphaIIb-beta3. Binding of CIB1 to alphaIIb regulates the outside-in signaling in platelets, which is needed for thrombus stabilization and thrombus growth. […] Therefore, we propose that discovery of a small molecule that can prevent the association of CIB1 and alphaIIb-beta3 will be a potential anti-platelet agent that can block the thrombus formation without undue effect on hemostasis. Reference: [1] Naik MU, Nigam A, Manrai P, et al. CIB1 deficiency results in impaired thrombosis: the potential role of CIB1 in outside-in signaling through integrin alpha IIb beta 3. J Thromb Haemost.
PROTOCOL TABLES SEQUENCE No. (1, 2, 3, etc.); […] (e.g., Cells, Incubation, Reagent, etc.); VALUE and DESCRIPTION. 1; Reagent; 3 uL; Protein or buffer (4/3x) 2; Compound; 46 nL; Control inhibitor / compound library 3; Time; 15 min; Room temperature incubation 4; Reagent; 1 uL; Fluorescent labeled peptide (4x) 5; Time; 1000 rpm; Centrifuge 6; Time; 15 min; Room temperature incubation 7; Detection; Ex 480/ Em 540; ViewLux Fluorescence Read NOTES (numbers refer to sequence above) 1; Protein Mixture: C1B1-GST (final concentrations of 1 uM). […] 3; Room temperature incubation. 4; Fluorescent Labeled Peptide: FITC-aIIb (final concentration of 100 nM). Sequence of alphaIIb peptide: Acetyl-[…]-FITC (purity is 95.83%). 5; Centrifuge 1000 rpm (164 g) for 15 seconds. 6; Room temperature incubation. 7; ViewLux Fluorescent Polization Read: excitation = 480(20) / emission = 540(25) S and P; FITC Dichroic mirror.
Consider `O=c1cc(N2CCOCC2)oc2c(-c3cccc4c3sc3ccccc34)cccc12`, for which the Potency entry is “inactive”.
`O=C(Nc1c(Cl)cncc1Cl)c1ccc(OC(F)F)c(OCC2CC2)c1`: the Potency entry was “inactive”.
As for `O=C1c2ccccc2-[n+]2ccc3c([nH]c4ccccc43)c21`, the Potency entry was “inactive”.
Take `COc1ccc(-c2oc3c(CC=C(C)C)c(OC4O[C@H](CO)[C@@H](O)[C@H](O)[C@@H]4O)cc(O)c3c(=O)c2OC2O[C@@H](C)[C@H](O)[C@@H](O)[C@@H]2O)cc1` (stereo not given in full): the Potency result is “inactive”.
For the molecule `Nc1ncnc2ccccc12`, the Potency entry was “inactive”.
For the molecule `COc1ccc(C2CC(c3ccccc3)=NN2c2ccc(S(N)(=O)=O)cc2)cc1` (stereo not given), the Potency entry is “inactive”.
Then `NC(=O)NN=Cc1ccc([N+](=O)[O-])o1`, with “inactive”.
Regarding `Cc1c(O)cccc1C(=O)N[C@@H](CSc1ccccc1)[C@H](O)CN1C[C@H]2CCCC[C@@H]2C[C@@H]1C(=O)NC(C)(C)C`, the Potency entry is “inactive”.
For the molecule `CNC(=O)c1ccc2cc(C3(O)CCn4cncc43)ccc2c1` (stereo not given), the Potency entry is “inactive”.
Then `C[N+](C)(C)CCCCCC[N+](C)(C)C`, with “inactive”; and `CN(C)CCC(c1ccccc1)c1ccccn1` (stereo not given), with “inactive”; and `CCCCCCCCCCCC1=C(O)C(=O)C=C(O)C1=O`, with “inactive”.
As for `COc1cc(N2CCC(N3CCN(C)CC3)CC2)ccc1Nc1ncnc(Nc2ccccc2S(=O)(=O)C(C)C)n1`, the Potency result was “inactive”.
Consider `O=c1ccn([C@@H]2O[C@H](CO)[C@H](O)[C@H]2O)c(=O)[nH]1`, for which the Potency result is “inactive”.
For `Nc1ncnc2c1ncn2[C@@H]1O[C@@H](CO)[C@H](O)[C@H]1O`, the Potency result is “inactive”.
Turning to `C[C@H]1[C@H](NC(=O)C(=NOC(C)(C)C(=O)O)c2csc(N)n2)C(=O)N1S(=O)(=O)O`, the Potency result is “inactive”.
On to `COc1cc2c(cc1OC)CN(CCc1ccc(NC(=O)c3cc(OC)c(OC)cc3NC(=O)c3cnc4ccccc4c3)cc1)CC2`, for which the Potency result was “inactive”.
`COc1ccc(Cc2ccc(NC(N)=O)cc2)cc1-c1cccc(Cl)c1`: the Potency result is “inactive”.
In the case of `CCNc1cc(NC2CCC(O)CC2)nc(Nc2ccc3c(ccn3Cc3ccccc3)c2)n1` (stereo not given), the Potency result is “inactive”.
For `CN1[C@@H]2CCC[C@@H]1CC(NC(=O)c1nn(C)c3ccccc13)C2` (stereo not given in full), the Potency result is “inactive”.
For `CC(=Cc1ccccc1)C=C1SC(=S)N(CC(=O)O)C1=O`, the Potency entry is “inactive”.
Then `NC(=O)c1ccc2nc(-c3ccc(Oc4ccc(Cl)cc4)cc3)[nH]c2c1`, with “inactive”; and `CC(=NNC(=S)N1CCC1)c1ccccn1`, with “inactive”; and `CC(=O)OC1C(C)OC(Oc2c(-c3ccc(O)cc3)oc3cc(O)cc(O)c3c2=O)C(O)C1OC(C)=O` (stereo not given), with “inactive”.
As for `O=C(Nc1ccccc1-c1cn2c(CN3CCNCC3)csc2n1)c1cnc2ccccc2n1`, the Potency entry was “inactive”.
Turning to `CO[C@@H](C(=O)N1Cc2[nH]nc(NC(=O)c3ccc(N4CCN(C)CC4)cc3)c2C1)c1ccccc1`, the Potency result was “inactive”.
Next, `CCn1c(C(=O)N(C2CC2)C2CC2)cc2c3c(ncn3C)c(Nc3cc(C)n(C)n3)nc21`: “inactive”; `CC1(C)CCC2=C(O1)c1ccccc1C(=O)C2=O`: “inactive”; `O=C(CCCCCCC(=O)Nc1ccccc1)NO`: “inactive”.
Then `O=c1c(-c2ccc(O)cc2)coc2cc(O[C@@H]3O[C@H](CO)[C@H](O)[C@H](O)[C@H]3O)ccc12`, with “inactive”; and `COc1ccc2c3c1OC1C[C@@H](O)C=C[C@@]31CCN(C)C2` (stereo not given in full), with “inactive”.
With `Cc1c(NC(=O)c2ccc(C(C)(C)C)cc2)cccc1-c1cn(C)c(=O)c(Nc2ccc(C(=O)N3CCOCC3)cc2)n1`, the Potency result was “inactive”.
Take `CC(=O)O[C@]1(C(C)=O)CC[C@@H]2[C@@H]3C[C@H](C)C4=CC(=O)CC[C@]4(C)[C@H]3CC[C@@]21C`: the Potency result was “inactive”.
Then `CCCCCN(C)CCC(O)(P(=O)(O)O)P(=O)(O)O`, with “inactive”; and `O=c1c(-c2ccc(O)cc2)coc2cc(OC3O[C@H](CO)[C@H](O)[C@H](O)[C@H]3O)cc(O)c12` (stereo not given in full), with “inactive”.
For `Cc1ccc(F)c(NC(=O)Nc2ccc(-c3cccc4[nH]nc(N)c34)cc2)c1`, the Potency result is “inactive”.
As for `O=C1c2c(O)cc(O)cc2O[C@H](c2cc(O)c(O)c(O)c2)[C@H]1O`, the Potency result was “inactive”.
Consider `COc1ccc2c(Oc3ccc(NC(=O)c4c(C)n(CC(C)(C)O)n(-c5ccccc5)c4=O)cc3F)ccnc2c1`, for which the Potency result is “inactive”.
Turning to `c1ccc2c(Cc3c[nH]c4ccccc34)c[nH]c2c1`, the Potency entry was “inactive”.
Consider `CC=CCC=CCCC(=O)[C@H]1O[C@@H]1C(N)=O`, for which the Potency entry was “inactive”.
